Our source for the growth values is PubChem BioAssay (NCI).

The structures appear in SMILES notation. This is part of a sample that, as a whole, favours compounds with a hit. Of some 83,000 tested, about 20% had one in any assay.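 Each cell line was grown in a 96-well plate and treated with one concentration of compound for 48 hours. Values below 10 were considered active.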 A number with no mark means an inactive call. The source made the active and inactive calls.

Test in all cases: NCI-60 one-dose screen, 48 h (100 = growth as untreated, 0 = no growth, -100 = all killed)
The subject of one experiment is DU-145 prostate. The following applies: 10 µM unless noted.
Another experiment deals with K-562 leukemia. The following applies: 10 µM unless noted.
The subject of a further experiment is MALME-3M melanoma. The following applies: 10 µM unless noted.
A further experiment has as its system MDA-MB-231 breast. The settings on record: 10 µM unless noted.
A further experiment concerns SF-268 CNS. The settings on record: 10 µM unless noted.
The subject of the next experiment is SF-295 CNS. The following applies: 10 µM unless noted.
In a further experiment the test system is SF-539 CNS. The following applies: 10 µM unless noted.
The subject of the next experiment is UACC-257 melanoma. The following applies: 10 µM unless noted.
A further experiment relates to M14 melanoma. The following applies: 10 µM unless noted.
Another experiment relates to HCT-15 colon. The settings on record: 10 µM unless noted.
For another experiment, the system named is HT29 colon. The settings on record: 10 µM unless noted.
Another experiment has as its system SNB-75 CNS. The following applies: 10 µM unless noted.
A further experiment deals with SNB-19 CNS. The following applies: 10 µM unless noted.
The test system of another experiment is U251 CNS. The following applies: 10 µM unless noted.
The subject of a further experiment is PC-3 prostate. The following applies: 10 µM unless noted.
The test system of another experiment is SK-MEL-5 melanoma. The following applies: 10 µM unless noted.
The next experiment relates to LOX IMVI melanoma. The following applies: 10 µM.
A further experiment deals with RXF 393 renal. The following applies: 10 µM unless noted.
For the next experiment, the system named is UACC-62 melanoma. The following applies: 10 µM unless noted.
The next experiment deals with SK-MEL-28 melanoma. The following applies: 10 µM unless noted.

As for `Nc1ccc(-c2ccc(N)c(S(=O)(=O)O)c2)cc1S(=O)(=O)O`, the growth with DU-145 prostate was 109%; in the experiment on K-562 leukemia, 118%; with MALME-3M melanoma, 107%; with MDA-MB-231 breast it was 110%; in the experiment on SF-268 CNS, 103%; in the experiment on SF-295 CNS, 115%. Further, the growth is 106% in the experiment on SF-539 CNS; 134% in the experiment with UACC-257 melanoma; 104% in the experiment on M14 melanoma; 118% with HCT-15 colon; 109% with HT29 colon; 83.1% in the experiment with SNB-75 CNS. In addition, the growth with SNB-19 CNS was 101%; in the experiment with U251 CNS, 115%; in the experiment with PC-3 prostate, 101%; in the experiment with SK-MEL-5 melanoma it was 111%; in the experiment with LOX IMVI melanoma, 94.4%.

Take `O=C/C=C/c1ccc([N+](=O)[O-])cc1`: the growth was 102% in the experiment with DU-145 prostate; 95.8% in the experiment on K-562 leukemia; 99.6% in the experiment on MALME-3M melanoma; 116% in the experiment on RXF 393 renal; 98.2% with SF-268 CNS; 105% in the experiment with SF-295 CNS. Moreover, the growth was 99.3% in the experiment on SF-539 CNS; 97.7% in the experiment with UACC-257 melanoma; 93.3% with M14 melanoma; 105% with HCT-15 colon; 97.6% with HT29 colon; 98.9% in the experiment with SNB-75 CNS. Further, the growth was 95.3% in the experiment with SNB-19 CNS; 95.5% with U251 CNS; 98.7% in the experiment with PC-3 prostate; 102% in the experiment with SK-MEL-5 melanoma; 98.2% in the experiment with UACC-62 melanoma; 83.8% in the experiment with LOX IMVI melanoma. The growth with SK-MEL-28 melanoma is 113%.

Take `CCCCCCC1N=C(N)N=C(N)N1c1cccc(Cl)c1` (centres undefined): the growth was 34.3% with DU-145 prostate; 20.1% in the experiment with K-562 leukemia; 40.9% in the experiment on MALME-3M melanoma; 68% in the experiment on MDA-MB-231 breast; 19.6% in the experiment on SF-268 CNS; 13.8% in the experiment on SF-295 CNS. Moreover, the growth is 5.72% (active) in the experiment with SF-539 CNS; 63.9% in the experiment with UACC-257 melanoma; 31.7% in the experiment on M14 melanoma; 84.2% with HCT-15 colon; 17.9% in the experiment on HT29 colon; -0.752% (active) with SNB-75 CNS. The growth in the experiment on SNB-19 CNS is 26.9%; with U251 CNS, 33.6%; in the experiment on PC-3 prostate, 29.3%; in the experiment with LOX IMVI melanoma, 17.1%; in the experiment with SK-MEL-28 melanoma, 40%.

For `CCOc1ccc2c(c1)/C(=C\C=C\C1CC(C)C3CC(OCC)CCC3N1CC)CC(C)N2CC` (centres undefined), the growth in the experiment with DU-145 prostate was 14.8%; in the experiment on K-562 leukemia, 4.61% (active); with MALME-3M melanoma, -30.1% (active); in the experiment on MDA-MB-231 breast, 13.6%; in the experiment on SF-268 CNS, 21.7%; in the experiment on SF-539 CNS it was 19.5%. Also, the growth in the experiment with UACC-257 melanoma is -25.2% (active); with M14 melanoma it was 14.9%; with HCT-15 colon it was 17.8%; with HT29 colon, -33.4% (active); in the experiment with SNB-75 CNS it was -0.249% (active); with SNB-19 CNS, 22.2%. The growth with PC-3 prostate was 3.32% (active); in the experiment on SK-MEL-5 melanoma it was -86.3% (active); with UACC-62 melanoma, 32.5%; with LOX IMVI melanoma, 16.3%; in the experiment with SK-MEL-28 melanoma, 22.8%.

As to `CC(=O)C1Cc2ccccc2C1=O` (centres undefined), the growth in the experiment on DU-145 prostate is 106%; in the experiment on K-562 leukemia, 116%; in the experiment with MALME-3M melanoma it was 94.3%; in the experiment with MDA-MB-231 breast it was 98.8%; in the experiment with SF-268 CNS it was 103%; with SF-295 CNS, 100%. The growth is 99.6% with SF-539 CNS; 89.8% in the experiment on UACC-257 melanoma; 109% with M14 melanoma; 108% with HCT-15 colon; 104% with HT29 colon; 70.8% with SNB-75 CNS. The growth in the experiment on SNB-19 CNS was 98%; with U251 CNS, 103%; in the experiment with PC-3 prostate, 94.7%; in the experiment on SK-MEL-5 melanoma it was 103%; with LOX IMVI melanoma, 94.4%; in the experiment with SK-MEL-28 melanoma it was 115%.

With `CCCC[n+]1c(/C=C\c2c(OC)cc(OC)cc2OC)ccc2ccccc21`, the growth with DU-145 prostate was 23%; in the experiment on K-562 leukemia it was 0.911% (active); in the experiment on MALME-3M melanoma, 13%; with MDA-MB-231 breast, -15.1% (active); in the experiment with SF-268 CNS, 22%; in the experiment on SF-295 CNS, -74.7% (active). Besides, the growth was 10.3% in the experiment on SF-539 CNS; -41.5% (active) with UACC-257 melanoma; 9% (active) in the experiment with M14 melanoma; 35.1% in the experiment with HCT-15 colon; -33.5% (active) in the experiment on HT29 colon; -13.2% (active) in the experiment with SNB-75 CNS. The growth in the experiment on SNB-19 CNS was 19%; in the experiment with PC-3 prostate it was 2.91% (active); with UACC-62 melanoma it was -37.2% (active); in the experiment with LOX IMVI melanoma, -75.5% (active); with SK-MEL-28 melanoma it was -10.8% (active).

Take `O=C1C(=O)c2cccnc2-c2ncccc21`: the growth in the experiment with DU-145 prostate is -74% (active); in the experiment on K-562 leukemia, -23.4% (active); with MALME-3M melanoma, -12.6% (active); with MDA-MB-231 breast, -39.3% (active); in the experiment on SF-268 CNS it was -94.5% (active); in the experiment with SF-295 CNS, 2.62% (active). Moreover, the growth is -97% (active) in the experiment on SF-539 CNS; 0.671% (active) with UACC-257 melanoma; -92.6% (active) in the experiment with M14 melanoma; -20.5% (active) in the experiment with HCT-15 colon; -62.9% (active) with HT29 colon; -13.3% (active) in the experiment on SNB-75 CNS. Besides, the growth in the experiment on SNB-19 CNS is 0.441% (active); in the experiment with U251 CNS, -91.5% (active); in the experiment with PC-3 prostate, -24.5% (active); in the experiment with SK-MEL-5 melanoma, -100% (active); in the experiment on LOX IMVI melanoma, -83.8% (active); in the experiment on SK-MEL-28 melanoma it was -9.12% (active).

As for `COc1cc(OC)c(/C=C/c2c3ccccc3cc[n+]2C)c(OC)c1`, the growth in the experiment on DU-145 prostate is 36.5%; with K-562 leukemia, 5.35% (active); in the experiment on MALME-3M melanoma, 33.3%; in the experiment with MDA-MB-231 breast it was 42.4%; in the experiment on SF-268 CNS, 26.3%; in the experiment on SF-295 CNS it was -32.3% (active). The growth in the experiment with SF-539 CNS was 31.9%; with UACC-257 melanoma, -16.7% (active); in the experiment on M14 melanoma it was 41.7%; in the experiment with HCT-15 colon, 97.9%; in the experiment with HT29 colon, 1.89% (active); in the experiment on SNB-75 CNS, 12.3%. Moreover, the growth was 35.8% in the experiment with SNB-19 CNS; 19.2% in the experiment on PC-3 prostate; -14% (active) in the experiment on SK-MEL-5 melanoma; 15.7% in the experiment with UACC-62 melanoma; -39.1% (active) with LOX IMVI melanoma; 30.1% with SK-MEL-28 melanoma.

`O=C1C=CC(O)=CC1=P(c1ccccc1)(c1ccccc1)c1ccccc1`: the growth in the experiment on DU-145 prostate was 114%; in the experiment on K-562 leukemia it was 88.8%; in the experiment on MALME-3M melanoma it was 59.5%; in the experiment on MDA-MB-231 breast, 81.3%; with SF-268 CNS it was 100%; in the experiment with SF-295 CNS it was 107%. The growth is 86.9% in the experiment on SF-539 CNS; 100% with M14 melanoma; 96.2% with HCT-15 colon; 103% in the experiment with HT29 colon; 84.2% in the experiment on SNB-75 CNS; 94.9% in the experiment with SNB-19 CNS. Also, the growth with U251 CNS is 92.3%; in the experiment with PC-3 prostate it was 91.6%; with SK-MEL-5 melanoma, 95.7%; with UACC-62 melanoma, 83.7%; in the experiment with LOX IMVI melanoma it was 94.7%; in the experiment with SK-MEL-28 melanoma, 102%.
